Only a selection was taken, and hits are over-represented in it overall.
12-LOX inh: ALOX12 (human) lipoxygenase inhibition; P18054; purified 12hLO, xylenol orange hydroperoxide absorbance; Potency, µM (highest dose often 108 µM), without a hit: top-dose activity change, negative = inhibition, usual class: inhibitors; hit rate 1.1% among 580,000; AID 1671190; further: potency means the concentration at half of the fitted maximal effect
Target sequence (P18054 whole entry, looked up): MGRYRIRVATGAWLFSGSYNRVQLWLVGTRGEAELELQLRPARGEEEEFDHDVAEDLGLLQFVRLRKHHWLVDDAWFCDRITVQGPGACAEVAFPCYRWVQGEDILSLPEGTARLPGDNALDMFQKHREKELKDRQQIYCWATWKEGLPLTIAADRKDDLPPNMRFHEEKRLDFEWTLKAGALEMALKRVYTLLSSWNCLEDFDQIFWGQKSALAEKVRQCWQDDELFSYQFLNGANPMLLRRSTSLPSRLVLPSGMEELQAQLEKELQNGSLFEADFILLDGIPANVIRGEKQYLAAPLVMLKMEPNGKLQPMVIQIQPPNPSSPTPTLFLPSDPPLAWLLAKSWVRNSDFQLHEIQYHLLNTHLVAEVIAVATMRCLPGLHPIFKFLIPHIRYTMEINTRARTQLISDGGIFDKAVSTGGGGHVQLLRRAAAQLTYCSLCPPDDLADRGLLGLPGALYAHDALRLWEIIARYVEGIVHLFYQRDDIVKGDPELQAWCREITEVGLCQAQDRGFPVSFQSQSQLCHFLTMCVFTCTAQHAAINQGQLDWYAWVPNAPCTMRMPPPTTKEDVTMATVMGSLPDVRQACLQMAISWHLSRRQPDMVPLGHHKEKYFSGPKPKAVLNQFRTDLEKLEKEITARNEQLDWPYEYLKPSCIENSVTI
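Purified human 12hLO (150 nM final) in 25 mM Hepes, 0.01% Triton X-100, pH 7.0 was preincubated 15 min at room temperature with compound. Then 40 uM arachidonic acid was added, 30 min. Hydroperoxide was read by Fe-XO absorbance ratio 573/405 nm.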
HT1080NT lethal: kills 2HG-producing HT-1080-NT fibrosarcoma cells. HT-1080-NT fibrosarcoma viability, CellTiter-Glo ATP luminescence, 48 h. Potency, µM (top dose mostly 46.1 µM), without a hit: top-dose activity, negative = less viability, most hits filed as cytotoxic. hit rate 1.6% among 360,000;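 further: NT is the 2HG producing partner of a matched IDH1 knockdown line; potency means the concentration at half of the fitted maximal effect; 0% = DMSO-treated cells and -100% = media-only wells without cells; nearly all actives have a fitted effect of over 55% in size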
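Fibrosarcoma NT cells, 750 per well in 5% FBS RPMI, were exposed to compound for 48 hours. Viability: CellTiter-Glo luminescence.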
TDP1 cell noCPT: qHTS for Inhibitors of human tyrosyl-DNA phosphodiesterase 1 (TDP1): qHTS in cells in absence of CPT | DT40 Tdp1-/- hTDP1 cells, no CPT, ATP luminescence, 48 h | Potency, µM (titrated, usually from 46.2 µM), inactives show top-dose activity change, negative = growth inhibition, actives largely listed as inhibitors | hit rate 15% among 420,000; further: potency means the concentration at half of the fitted maximal effect; nearly all actives have a fitted effect of over 55% in size
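Readout: luminescence from CellTiter-Glo after 30 min in the dark at RT. Cells: DT40 Tdp1-/- with stable hTDP1, 400/well. Exposure: compounds alone, ≥48 hr, 37 °C.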
TDP1 cell CPT: growth inhibition of DT40 Tdp1-/-;hTDP1 cells with camptothecin (screen for TDP1 inhibitors); AID 686979; chicken DT40 Tdp1-/-;hTDP1 cells + 20 nM CPT, ATP luminescence, 48 h; hit rate 12% among 420,000; Potency, µM (titrated, usually from 46.2 µM), inactives show top-dose activity change, negative = growth inhibition, hits mostly inhibitors; further: potency means the concentration at half of the fitted maximal effect; nearly all actives have a fitted effect of over 55% in size
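Chicken DT40 Tdp1-/- cells complemented with human TDP1, 400 cells/well, exposed to compounds plus 20 nM camptothecin for at least 48 h at 37 C; viability read as ATP content by CellTiter-Glo luminescence.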
HT1080 IDH1KD tx: toxicity to HT-1080 IDH1 knockdown cells (counter line). HT-1080 IDH1 knockdown viability, ATP luminescence, 48 h. Potency, µM (series often up to 46.1 µM), without a hit: at the highest dose activity, negative = toxicity, actives largely listed as cytotoxic. hit rate 2% among 360,000. AID 686971;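 further: potency means the concentration at half of the fitted maximal effect; 0% = DMSO wells and -100% = cell-free medium wells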
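% activity derives from luminescence (CellTiter-Glo), normalised to DMSO and no-cell wells. HT-1080-IDH1KD cells, 750/well, had 48 h compound exposure at 37 °C.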
IL1B secr inh: inhibitors of inflammasome signaling (IL-1 beta secretion) | THP-1 LPS/ATP IL-1B secretion, AlphaLISA, 16 h; stronger effect = lower value | AID 743279 | activity change, % at 57.5 µM | hit rate 4.7% among 360,000; in the data active means activity change below about -50%; inconclusive means mostly about -30% to -49%
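THP-1 cells pretreated 1 hr with compounds (up to 57.5 uM final), then stimulated with LPS (250 ng/mL final) plus ATP (1.25 mM final); secreted IL-1B measured by AlphaLISA after 16 hr, decreased signal indicating inhibition.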
* marks the source's active call; other numbers are inactive results; i = inactive; u = inconclusive; x = no result given; [ ] = another dose, or the depositor's remark. Unless noted, the call rests on the fitted dose curve; in most records, active means well fitted curve in the direction sought with a large enough effect; inconclusive means small, poorly fitted or top-dose-only effect, or another doubt; inactive means no such curve, though single readings can be large; an effect the other way counts as inactive or inconclusive. Unless noted, on the % scale 0 is the no-effect control and ±100 the full control effect.

SMILES	12-LOX inh	HT1080NT lethal	TDP1 cell noCPT	TDP1 cell CPT	HT1080 IDH1KD tx	IL1B secr inh
CCCn1c(=O)c(C(=O)NNS(=O)(=O)c2ccc(C)cc2)c(O)c2ccccc21	-3.1%	u	u	u	32.6µM*	13.6
COc1ccccc1NS(=O)(=O)c1cc(C(=O)N2CCc3sccc3C2)ccc1C	-13.7%	x	x	x	x	x
CCCCCCn1nc(C(=O)OCC(=O)c2c(N)n(C)c(=O)n(C)c2=O)c2ccccc2c1=O	63.4%	1.3%	18.4µM*	20.6µM*	3.7%	u
O=C(C[C@@H]1CCNC[C@@H]1Cc1cc(CN2CCCCC2)on1)N1CCCCC1	-3.4%[176 µM]	x	x	x	x	x
O=C(C[n+]1cc(-c2ccc(Br)cc2)n2c1CCCCC2)c1ccccc1	5.6%	2.8%	16.4µM*	u	-19.1%	-55.7*
O=C(Nc1cccc(C(=O)N2CCCCC2)c1)c1ccc(Cl)cc1	i	-7.2%	20.6µM*	u	-5.9%	15.7
CCc1cccc(-n2nnc(-c3nsc(NC(=O)c4cccc(F)c4)n3)c2C)c1	1.0%	x	x	x	x	x
O=C1Nc2cc(C(=O)NCCN3CCCCCC3)ccc2S/C1=C\c1ccccc1	u	u	11.6µM*	13µM*	u	-92.6*
CC(C)c1ccc(/C=C/C(=O)NC(=S)Nc2ccc(CN3CCOCC3)cc2)cc1	39.8µM*	u	18.4µM*	9.2µM*	u	-65.4*
CCCOc1ccc(NC(=O)COc2ccc(F)cc2)c2cccnc12	-57.4%	x	x	x	x	x
COc1ccc(NC(=O)c2c(N)no[n+]2[O-])cc1	-15.7%	0.731µM*	-26.4%	-4.6%	0.731µM*	-20.3
CCOc1ccc(S(=O)(=O)N2CCN(c3ccccc3F)CC2)c2cccnc12	13.3%	-2.4%	16.4µM*	20.6µM*	-10.6%	0.0
O=C(NCc1ccncc1)c1csc([C@@H]2O[C@H](CO)[C@@H](O)[C@H]2O)n1	u	9.1%	2.31µM*	2.06µM*	u	0.0
c1ccc(Cc2nnc(N3CCOCC3)c3ccccc23)cc1	0.0%	-9.0%	0.8%	0.7%	16.5%	-10.5
CCOC(=O)N1CCN(C(=O)c2ccc(Cn3c(=S)[nH]c4ccc(Br)cc4c3=O)cc2)CC1	2.3%	-3.9%	1.03µM*	5.17µM*	11.0%	-63.3*
CCNC(=O)NC(=O)CN(Cc1ccccc1)c1ccccc1	29.3%	x	x	x	x	x
CCC(C)c1ccc(NC(=O)C2CC3CCC2C3)cc1 (configuration not stated)	-8.3%	-23.5%	25.9µM*	u	-13.5%	-55.3*
COc1ccccc1CN1CC[C@H]2COC(=O)N2c2cc(F)ccc2C1	-0.6%[176 µM]	x	x	x	x	x
Cc1ccccc1OCC(=O)Nc1ccccc1N1CCOCC1	10.6%	-13.0%	10.3µM*	-17.9%	-9.7%	9.1
CN(C)CCNC(=O)CNc1nc(Cl)nc2nc[nH]c12	-7.0%	x	x	x	x	x
COc1ccc(N2CCC(CNC(=O)Nc3ccc(Cl)cc3)C2)cc1 (configuration not stated)	u	-17.8%	18.4µM*	u	-2.5%	-19.5
Cc1ccc(C(=O)NCC(=O)NCC(=O)OCC(=O)c2ccc([N+](=O)[O-])cc2)cc1	-18.1%	2.7%	23.1µM*	23.1µM*	-2.0%	-18.6
CNCc1ccc(-c2ccc(Cl)cc2)o1	-27.0%	x	x	x	x	x
COc1ccc(NC(=S)NC2CC3CCCC(C2)N3C2CC2)cc1 (configuration not stated)	1.8%	-1.8%	-29.5%	u	1.5%	-11.0
O=S(=O)(CCN1CCN(c2ccccc2F)CC1)c1ccccc1	-2.7%	x	x	x	x	x
SMILES	12-LOX inh	HT1080NT lethal	TDP1 cell noCPT	TDP1 cell CPT	HT1080 IDH1KD tx	IL1B secr inh
O=C1CCc2cc(OCCCCc3nnnn3C3CCCCC3)ccc2N1	4.0%	1.3%	16.4µM*	u	0.1%	-7.3
COc1ccc(-n2nnnc2SCC(=O)c2ccc3c(c2)OCCO3)c(OC)c1	-1.1%	6.5%	13µM*	u	23.3%	-1.9
CCOC(=O)N1CCN(S(=O)(=O)c2ccc3c(c2)SC(C)C(=O)N3)CC1 (configuration not stated)	0.0%	-1.1%	9.2µM*	13µM*	-10.7%	18.9
CC1(C)CC2(CC(c3cccs3)c3cc(Cl)c(O)cc3O2)NC(=S)N1 (configuration not stated)	u	-4.3%	7.31µM*	8.2µM*	-22.4%	17.4
C=CCC[C@H](Cc1ccc(F)cc1)C(=O)OC[C@H](Cc1c[nH]c2ccccc12)NC(=O)[C@@H](CC=C)CC(=O)NCCO	-29.6%	-14.4%	u	u	-7.5%	-11.9
COc1ccc(NC(=O)c2n[nH]c3ccccc23)cc1S(=O)(=O)Nc1ccccc1Cl	5.0%	x	x	x	x	x
COCCn1c(SCC(=O)c2ccc3c(c2)OCCO3)nnc1-c1ccoc1C	7.3%	2.8%	10.3µM*	14.6µM*	-0.1%	20.7
CCN(CC)CCN(C(=O)/C=C/c1cccs1)c1nc2ccc(OC)cc2s1	-14.3%	1.3%	-0.3%	2.5%	0.5%	11.2
COc1ccc2cc(C(=O)Nc3ccccc3)c(C)nc2c1	-0.4%	x	x	x	x	x
Cc1ccc(C)c(S(=O)(=O)N2CCN(C(=O)C3CC3C)CC2)c1 (configuration not stated)	-4.9%	-1.2%	-27.7%	-12.1%	5.5%	-2.8
COc1ccc(OC)c(N2Cc3cc(C)c(C)cc3C2)c1	u	-7.5%	25.9µM*	u	2.7%	-1.3
